According to the supplement of paper PMC11732987, “Enantioselective OTUD7B fragment discovery through chemoproteomics screening and high-throughput optimisation” (Communications Chemistry, 2025):

Target: COPS5 (UniProt Q92905)
Assay: log2 ratio of Biotin-Ahx-Ub-VS probe labelling (fragment/DMSO); higher = less target engagement (more negative = stronger competition), active = hit call of the paper (q ≤ 0.05, log2 ratio ≤ -1)
Settings: compound concentration: 200 uM; treatment time: 3 h
Protocol: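 Competitive ABPP in HEK293T cell lysate. Lysates were treated with each chloroacetamide fragment at 200 µM for 3 h, then with Biotin-Ahx-Ub-VS (0.5 µM, 1 h), NeutrAvidin-enriched and analysed by diaPASEF LC-MS/MS. Protein LFQ was median-normalised; average log2 ratio is fragment/DMSO from an unpaired t-test (n=3 treated, n=44 DMSO). Hits: q ≤ 0.05, log2 ratio ≤ -1, unique peptides ≥ 2.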

COPS5, sequence (Q92905 whole entry, looked up, the tested form may be a part): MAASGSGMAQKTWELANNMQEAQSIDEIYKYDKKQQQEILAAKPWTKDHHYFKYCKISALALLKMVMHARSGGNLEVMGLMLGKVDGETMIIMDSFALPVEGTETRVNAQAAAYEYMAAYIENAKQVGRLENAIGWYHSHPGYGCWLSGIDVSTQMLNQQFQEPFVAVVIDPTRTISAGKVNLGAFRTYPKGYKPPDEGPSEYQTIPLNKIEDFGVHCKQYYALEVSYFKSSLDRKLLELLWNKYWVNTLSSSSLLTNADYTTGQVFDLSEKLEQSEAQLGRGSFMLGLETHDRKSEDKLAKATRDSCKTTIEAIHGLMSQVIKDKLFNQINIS

log2 ratio of Biotin-Ahx-Ub-VS probe labelling, inactive:
COCC[C@@H](NC(=O)CCl)c1ccccc1 0.222
CCN(C(=O)CCl)C1CCS(=O)(=O)C1 (stereo not given) -0.0629
Cc1ncc2c(n1)CCN(C(=O)CCl)C2 0.163
CC1CCc2onc(CNC(=O)CCl)c2C1 (stereo not given) 0.0922
O=C(CCl)NCc1cccc(N2CCCC2=O)c1 -0.0124
Cc1cc(Cl)ccc1NC(=O)CCl -0.176
O=C(CCl)NC1CCC2(CC1)OCCO2 0.176
Cl.O=C(CCl)NC1(c2ncccn2)CCC1 0.0888
Cl.Cn1c(CNC(=O)CCl)nc2cccnc21 0.0916
O=C(CCl)NC1CCS(=O)(=O)c2ccccc21 (stereo not given) 0.159
N#Cc1ccccc1N1CCN(C(=O)CCl)CC1 -0.271
O=C(CCl)N1CCc2ccccc2C(O)C1 (stereo not given) 0.0553
CCN(C(=O)CCl)C1CCCCC1 0.0876
Cc1ccc(C(=O)NCCNC(=O)CCl)cc1 -0.05
Cc1nc(CC2CCN(C(=O)CCl)CC2)no1 0.22
COc1ccc(CN(C)C(=O)CCl)cc1 -0.0998
Cc1cccnc1NC(=O)C1CCN(C(=O)CCl)CC1.Cl -0.025
O=C(CCl)N1CCC(c2nc3ccccc3o2)CC1 -0.0083
O=C(CCl)N1CCC(C(=O)N2CCCC2)CC1 -0.223
CC(NC(=O)CCl)c1ccc2[nH]ncc2c1 (stereo not given) -0.00941
CN1C(=O)c2ccc(NC(=O)CCl)cc2C1=O -0.249
NS(=O)(=O)c1ccc(Cl)c(NC(=O)CCl)c1 0.226
CC(NC(=O)CCl)c1cccc(Cl)c1 (stereo not given) -0.0887
Cc1cccc(NC(=O)[C@@H]2CCCN2C(=O)CCl)n1 -0.0478
O=C(CCl)N1CCOC(CCc2ccccc2)C1 (stereo not given) -0.026
O=C(CCl)N1CCC2(CCC(O)CC2)CC1 0.318
O=C(CCl)N1CCC[C@@H]1c1ccon1 -0.115
COc1cc(Cl)c(C)cc1NC(=O)CCl -0.0677
O=C(CCl)NCCC1COCCO1 (stereo not given) -0.0816
CC(=O)Nc1ccc(NC(=O)CCl)cc1 -0.0874
Cc1ccc(CN(CCO)C(=O)CCl)cc1 -0.141
Cl.O=C(CCl)NCc1cc2c(nc1O)CCCC2 -0.023
O=C(CCl)N1CCOC2(CCC2)C1 0.247
O=C(CCl)N1CCc2[nH]c3ccccc3c2C1 -0.0163
CCC(NC(=O)CCl)c1ccc(Cl)cc1 (stereo not given) 0.193
Cl.O=C(CN1CCN(C(=O)CCl)CC1)Nc1ccc(F)cc1 0.0025
O=C(CCl)N1CCCN(C(=O)c2ccc(Cl)cc2)CC1 0.0384
Cl.Cn1cnc2cc(CNC(=O)CCl)ccc21 -0.125
Cc1ccc(-c2nnc(C)[nH]2)c(NC(=O)CCl)c1 0.151
Cc1ccc(N(CCC#N)C(=O)CCl)cc1C 0.127
